hgDAF12 agonist: H. glycines DAF-12 receptor agonists, primary screen, cell-based, luminescence, HEK293, GAL4 fusion, UAS-luciferase; 370,000 compounds, 1.8% hits; Nuclear hormone receptor DAF-12 (Heterodera glycines), GAL4 fusion; HEK293 GAL4-hgDAF12 UAS-luciferase reporter, agonist luminescence; normalized to butyrate control; activation, % at 6.8 µM;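 active = activation above a cutoff set at the mean of all screened compounds plus 3 SD, cut at about 10% in these data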
ssDAF-12 act: S. stercoralis DAF-12 nuclear receptor activators, primary screen, cell-based, luminescence, HEK293, GRIP1 co-expression, lit1-tk-luc; Nuclear hormone receptor DAF-12 (Strongyloides stercoralis); HEK293 ssDAF-12/GRIP1 lit1-tk-luc reporter; % of 3 µM dafachronic acid response; activation, % at 6.8 µM; 370,000 compounds, 1% hits; AID 652126, 2013;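 active = activation above the mean over all tested compounds plus 3 SD, cut at about 0.9% in these data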
DAX1 inh-1: DAX1 (NR0B1) inhibitors, primary screen, cell-based, HEK293, Gal4-DAX1, luciferase luminescence; Nuclear receptor subfamily 0 group B member 1 (Homo sapiens), P51843; HEK293 Gal4-DAX1 luciferase reporter; inhibition, % at 6.75 µM; 340,000 compounds, 0.99% hits;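 active = inhibition above the mean over all tested compounds plus 3 SD, cut at about 4.2% in these data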;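 note: inhibition shows as a rise in luminescence from relieved DAX1 repression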
Target sequence (P51843 207-470 limits assumed): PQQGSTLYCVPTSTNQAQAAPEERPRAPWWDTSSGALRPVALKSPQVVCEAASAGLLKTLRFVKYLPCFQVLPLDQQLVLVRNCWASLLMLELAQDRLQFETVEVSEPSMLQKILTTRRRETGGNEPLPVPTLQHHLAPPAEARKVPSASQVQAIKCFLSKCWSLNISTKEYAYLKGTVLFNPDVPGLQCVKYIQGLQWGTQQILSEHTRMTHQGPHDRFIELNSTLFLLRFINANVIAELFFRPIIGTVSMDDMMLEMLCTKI
DAX1 inh-2: DAX1 (NR0B1) inhibitors on StAR promoter, primary screen, cell-based, luminescence, SF-1 (NR5A1), full-length DAX-1. HEK293T StAR-luciferase reporter, SF-1/DAX-1 repression relief. inhibition, % at 6.8 µM. 370,000 compounds, 1.1% hits. AID 652010, 2013;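 active = inhibition above the mean over all tested compounds plus 3 SD, cut at about 3.6% in these data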;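 note: higher inhibition means more luminescence from relief of DAX-1 repression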
hcDAF12 agonist: H. contortus DAF-12 nuclear receptor activators, primary screen, cell-based, luminescence, HEK293, lit1-tk-luc reporter. HEK293 hcDAF-12 lit1-tk-luc reporter; 0% DMSO, 100% Δ7-dafachronic acid. activation, % at 6.8 µM. 370,000 compounds, 1.4% hits;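 active = activation above the mean of all tested compounds plus 3 SD, cut at about 5.5% in these data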
AHR act: AHR activators, primary screen, cell-based, luminescence, luciferase reporter, human; Aryl hydrocarbon receptor (Homo sapiens), P35869; AHR-responsive luciferase reporter cells; activation, % at 5 µM; 320,000 compounds, 2.5% hits; in the data active = activation above about 47%
Large screens that a line does not name were inactive. Rows were chosen to be rich in hits. Some 5.7% of all compounds tested hit in one or more screens of this group.

O=C(Nc1cnc2ccccn2c1=O)c1ccc(Cl)cc1	hgDAF12 agonist 13
S=C(Nc1ccccn1)c1ccccn1	AHR act 61
Cc1occc1C(=O)Nc1nnc(-c2cccs2)s1	AHR act 76.3
C/C(CC(=O)NC1CCCCC1)=N\NC(=O)c1ccccc1C	none
O=C(Nc1ccccc1)SC1CCCCC1	hgDAF12 agonist 12.4 (no result: AHR act)
O=C(Nc1nnc(C2CC2)s1)c1n[nH]c(=O)c2ccccc12	AHR act 65.2
O=C(c1cc2cc(F)ccc2[nH]1)N1CCN(C(=O)c2ccco2)CC1	AHR act 54
Cc1cc(C)n(Cc2ccc(NC(=O)c3ccc(COc4ccccc4Br)cc3)cc2)n1	none
O=C(Nc1ccc(N2CCOCC2)c(Cl)c1)c1ccc(F)cc1	DAX1 inh-1 5.2
O=C(Nc1ccc2ncccc2c1)Nc1ccc2ncccc2c1	none
Cc1ccc(N/N=C(\C#N)C(=O)c2ccsc2)cc1	none
COc1ccc(Nc2nc(C)nc3c2oc2ccccc23)cc1	none
Cc1c(N2C(=O)c3ccc(Br)cc3C2=O)c(=O)n(-c2ccccc2)n1C	DAX1 inh-1 5.4
CN(C)CCCn1c(SCC(=O)Nc2nc(-c3cccc(Br)c3)cs2)nc2ccccc2c1=O	none
CC(=O)Nc1ccc(C(=O)N/N=C/c2ccccc2OCc2ccccc2)cc1	DAX1 inh-1 4.3
Cc1ccc(S(=O)(=O)NCc2ccccn2)cc1C	none
CC1CCC(=O)N(CCSc2ccccc2)CC1 (configuration not stated)	hcDAF12 agonist 6.2
O=C(COC(=O)Cc1ccc(-c2ccccc2)cc1)NCc1ccccc1	none
Nn1c(SCc2ccccc2)nc2ccccc21	hgDAF12 agonist 11.7
Cc1sc2nc(-c3ccccn3)[nH]c(=O)c2c1-c1ccccc1	none
N#C/C(=C1\CCCN1)c1ccc2ccccc2n1	none
N=c1oc2ccc3ccccc3c2cc1-c1nc(-c2ccccc2)cs1	hcDAF12 agonist 6.2
N/C(=N\OC(=O)Cc1ccccc1)c1ccccn1	hgDAF12 agonist 11.8
c1csc(C2C3=C(Nc4ncnn42)c2ccccc2OC3)c1 (configuration not stated)	ssDAF-12 act 1.1
CCOc1ccc(N(C(=O)c2snc(C(N)=O)c2N)C(C(=O)NC2CCCC2)c2ccncc2)cc1 (configuration not stated)	none
Cc1cc(/C=C2\SC(=Nc3ccccc3)NC2=O)c(C)n1-c1ccc(S(N)(=O)=O)cc1	none
COC(=O)C1=C(C)N(C)C(=NCc2ccc3c(c2)OCO3)NC1c1ccc(F)cc1 (configuration not stated)	none (no result: DAX1 inh-1, AHR act)
CNc1nnc(-c2ccc(OC)cc2)s1	hgDAF12 agonist 11, DAX1 inh-1 5.3
CCn1c2c(n(C(C)=O)c1=O)C[C@@H](c1ccccc1)[C@@H](C)[C@@H](C(=O)N1CCCC1)C2	none (no result: DAX1 inh-1, AHR act)
O=C(Nc1ccc(-c2nc3ccccc3s2)c(O)c1)C1=COCCO1	DAX1 inh-1 4.9
Cc1c(N2C(=O)c3ccc4c5c(ccc(c35)C2=O)CC4)c(=O)n(-c2ccccc2)n1C	none (no result: hgDAF12 agonist, ssDAF-12 act, DAX1 inh-2, hcDAF12 agonist)
COc1ccc(OC)c(CNc2ccc3c(c2)nc(C)n3C)c1	none
CSCCC(c1nc2ccccc2[nH]1)n1c(-c2ccc3ncccc3c2)nc2ccccc21 (configuration not stated)	hgDAF12 agonist 11 (no result: DAX1 inh-1, AHR act)
O=C(NNC(=S)Nc1ccccc1)Nc1ccccc1	none
COc1ccc(C(=O)CCC(C)(C)[N+](=O)[O-])cc1	none
Cc1ccnc(NS(=O)(=O)c2ccc(NS(=O)(=O)c3ccc(Br)cc3)cc2)n1	none
C#CCn1cc(/C=C2\NC(=O)NC2=O)c2ccccc21	AHR act 77
COC(=O)/C(C#N)=C1/C=Cc2ccccc2N1	hcDAF12 agonist 5.9
Cc1cccc2cc(-c3nc4ccc(C(=O)O)cc4[nH]3)c(=O)oc12	none (no result: hgDAF12 agonist, ssDAF-12 act, DAX1 inh-2, hcDAF12 agonist)
CCOc1ccccc1Nc1nc(-c2cccnc2)cs1	none (no result: AHR act)
CN1CCN(C(=S)c2ccc(-c3cccc([N+](=O)[O-])c3)o2)CC1	DAX1 inh-1 7.9, hcDAF12 agonist 6.5
CCOC(=O)c1c(C)nc(C)c(C(=O)OCC)c1-c1ccccc1	none (no result: hgDAF12 agonist, ssDAF-12 act, DAX1 inh-2, hcDAF12 agonist)
O=C(Nc1cccc(F)c1)c1ccc2ncsc2c1	none (no result: hgDAF12 agonist, ssDAF-12 act, DAX1 inh-2, hcDAF12 agonist)
O=C(O)c1cccc2c(/C=N/Nc3ccccn3)c[nH]c12	none (no result: hgDAF12 agonist, ssDAF-12 act, DAX1 inh-2, hcDAF12 agonist)
C(=N\Nc1nc2ccccc2[nH]1)/c1cccs1	AHR act 74.0
CCOC(=O)c1c(C)[nH]c2ccc(O)cc12	AHR act 64.8
CC(=O)c1cnc2c(-c3ccc(Cl)cc3)c(C)nn2c1C	none
CC(=O)N1N=C(c2ccc(Br)cc2)OC12CCCC2	DAX1 inh-1 4.4
NC(N)=NS(=O)(=O)c1ccc(N/C=C\C(=O)c2ccncc2)cc1	DAX1 inh-1 6.9
Cc1ccc(Nc2nc(N)c([N+](=O)[O-])c(N3CCC(C)CC3)n2)cc1C	none
CSc1cccc(NC(=O)CSc2ncccc2C(=O)Oc2cccc([N+](=O)[O-])c2)c1	ssDAF-12 act 1.4
Cc1c(OCC(=O)N[C@H](C(=O)O)c2ccccc2)ccc2c3c(c(=O)oc12)CCCC3	DAX1 inh-1 4.3
C[C@H]1CN([C@@H](C)CO)C(=O)c2cccc(NS(=O)(=O)c3cn(C)cn3)c2O[C@H]1CN(C)S(C)(=O)=O	none
O=C(N/N=C\c1cccs1)c1ccccc1-n1cccc1	none
O=C(Nc1c(C(=O)C2CC2)oc2ccccc12)c1ccc(Cl)cc1	none
O=C(Nc1ccc(F)cc1F)c1ccc2c(c1)OCCO2	hgDAF12 agonist 13
O=C(Nc1cccc2ccccc12)N1CC=C(c2ccccc2)CC1	AHR act 54
C=C(C)C1CC=C(C)/C(=N\NC(=S)Nc2ccc(C)cc2)C1 (configuration not stated)	AHR act 48
CCOc1ccc(NC(=S)NC(=O)c2ccco2)cc1	none
COc1ccc(CCN2CCC(CN3C(=S)NC[C@@H]3Cc3ccccc3)CC2)cc1OC	none (no result: DAX1 inh-1, AHR act)
COCCn1c(SCC(=O)Nc2ccccc2OC)nc2ccccc2c1=O	none
NC(=O)C1CCCN(C(=S)Nc2ccccc2)C1 (configuration not stated)	none

High-throughput results deposited in PubChem BioAssay by The Scripps Research Institute Molecular Screening Center.
